Experimental data from the supplement of paper PMC11417369.
± gives the standard deviation of the averaged measurements. Whole data set: some 25,000 sequences, median “ln(normalized median fluorescence intensity)” near 10, cut for the highest 2% near 12. The list comes from a sample in which the highest values are over-represented; it also holds similar and randomly drawn sequences.

Test system: PfAP2-G AP2 domain (GST-tagged)
Assay: gcPBM binding intensity (ln(normalized median fluorescence intensity)); higher = stronger DNA binding
Outline: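 Each value is the highest Masliner-normalised natural-log median intensity across replicate spots of either orientation of a probe. The probes were primer-extended double-stranded 36-bp intergenic genomic sequences on an Agilent 4 × 180k array, alongside negative controls, exposed for 1 h to GST-tagged P. falciparum DNA-binding domains expressed in E. coli. Bound protein was picked up with Alexa488 anti-GST antibody and scanned at 488 nm.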

Question: How did the “gcPBM binding intensity (ln)” value turn out when “TTTTTTTTTTTTTTTTGTACTTATAAAAAATTTTTT [XGTACX_site1249]” was run?
Answer: 11.1 ± 0.88

Question: With “AAGATACACTTAATCGCACACGAAATTATATATTTA [CACACA_site3063]” as the sequence, how does the “gcPBM binding intensity (ln)” value read?
Answer: 10.1 ± 0.24

Question: Which “gcPBM binding intensity (ln)” value does the source give for “CGCCCACAGATATATACACACATATATAAATAAATA [CACACA_site6877]” here?
Answer: 10.1 ± 0.3

Question: With “GATTATTATTATAAGGGTACAAATATTTAATAAAAA [XGTACX_site7144]” as the sequence, how does the “gcPBM binding intensity (ln)” value read?
Answer: 11 ± 0.57

Question: “TTAGGTATATATAAACGTACTCACAATATCATATAA [XGTACX_site8743]” was tested. Which “gcPBM binding intensity (ln)” value did it give?
Answer: 11.1 ± 0.71

Question: How did the “gcPBM binding intensity (ln)” value turn out when “GTATATTAATAAACATGTACACAATTTATTTATATT [XGTACX_site1012]” was run?
Answer: 11.5 ± 0.98

Question: How did the “gcPBM binding intensity (ln)” value turn out when “AAACCGAATTTACATGAATGTAAATTATGTTGTTTT [CACACA_negctrl_site1834]” was run?
Answer: 9.53 ± 0.13

Question: How did the “gcPBM binding intensity (ln)” value turn out when “AATTAATAAAAAAGGTGTACAGTAAATGCAATAATC [XGTACX_site7956]” was run?
Answer: 11.7 ± 0.99

Question: With “TTTTGTTGAAAAGTAAGATATTCCAACATGTTTTTA [CACACA_negctrl_site391]” as the sequence, how does the “gcPBM binding intensity (ln)” value read?
Answer: 9.88 ± 0.014

Question: Which “gcPBM binding intensity (ln)” value does the source give for “CTTATTTCCTTTTGTAGTACCTTATAATATATATAA [XGTACX_site8873]” here?
Answer: 11.3 ± 0.69

Question: “AATATAGATATAAAAAGTACATTATATATATATATA [XGTACX_site6899]” was tested. Which “gcPBM binding intensity (ln)” value did it give?
Answer: 11.3 ± 0.78

Question: Which “gcPBM binding intensity (ln)” value does the source give for “GCAGGCTAAAAAATTACACACGAAAAAAATGAATTT [CACACA_site3417]” here?
Answer: 9.86

Question: Which “gcPBM binding intensity (ln)” value does the source give for “TAACAATAACTTTATACACACATAATATAAATATAT [CACACA_site7635]” here?
Answer: 9.87 ± 0.014

Question: With “TTATATTTATATATTTGTACGTATGTATATAATTCA [XGTACX_site2993]” as the sequence, how does the “gcPBM binding intensity (ln)” value read?
Answer: 11.4 ± 0.97

Question: For “ATACATACATATATATGTACTTATATTTTACACATT [XGTACX_site1688]”, which “gcPBM binding intensity (ln)” value is on record?
Answer: 11.2 ± 0.75

Question: How did the “gcPBM binding intensity (ln)” value turn out when “AAAAAATGAAAAAACTGTACGCAATTTTGTTTTTAT [XGTACX_site2299]” was run?
Answer: 11.7 ± 1.2

Question: How did the “gcPBM binding intensity (ln)” value turn out when “AAAAAAATTAAATGGGGTACAATAAGGGTCAAATAT [XGTACX_site8669]” was run?
Answer: 11.6 ± 0.93

Question: “CAACATATGCATATGTGTACATATTTTATTTTCAAC [XGTACX_site2237]” was tested. Which “gcPBM binding intensity (ln)” value did it give?
Answer: 11.7 ± 1.1

Question: For “ATTTTTTTTTTTTTTTTGGGGGGGTATACTTTTAAA [CACACA_negctrl_site1020]”, which “gcPBM binding intensity (ln)” value is on record?
Answer: 11.9 ± 0.77

Question: For TTTTTGTTCTATATGGTGCATGTTTATATTCGTATT, which “gcPBM binding intensity (ln)” value is on record?
Answer: 10.2 ± 0.19

Question: Which “gcPBM binding intensity (ln)” value does the source give for “TTAATACCCAGACACACACACACAAAATAAAATACA [CACACA_site7968]” here?
Answer: 10.2 ± 0.4

Question: “ATATTTATACATAAATGTACTTTTATATATTTAATA [XGTACX_site3020]” was tested. Which “gcPBM binding intensity (ln)” value did it give?
Answer: 11.1 ± 0.8

Question: With “CTTTTTTTCTTTCCAAGTACTAAATTCATACAAATT [XGTACX_site2605]” as the sequence, how does the “gcPBM binding intensity (ln)” value read?
Answer: 10.8 ± 0.51

Question: Which “gcPBM binding intensity (ln)” value does the source give for “TTTCGTAAACAAATTTGTACGTACAAATTTATAAAT [XGTACX_site8175]” here?
Answer: 11.7 ± 1.1

Question: “CTTTTTTTTTAAAAATGTACACATTTTTGAAAATAC [XGTACX_site3127]” was tested. Which “gcPBM binding intensity (ln)” value did it give?
Answer: 11.4 ± 0.84
